Screening data from PubChem BioAssay.
Anesthetic bind: binds horse apoferritin like a general anesthetic; AID 485281; 350,000 compounds, 0.074% hits; apoferritin/1-aminoanthracene competitive binding, fluorescence; Potency, µM (top dose mostly 77.5 µM), without a hit: top-dose activity change, negative = displacement, usual class: inhibitors; P02791; further: potency means the concentration at half of the fitted maximal effect; on the % scale 0 is the no-effect control and ±100 the full control effect; nearly all actives have a fitted effect of over 20% in size
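Read-out: endpoint 1-AMA fluorescence, excitation 380 nm and emission 535 nm, after compounds sit 10 min at room temperature with 10 uM horse-spleen apoferritin in 50% saturated 1-AMA/PBS. Values come from four-parameter Hill fits.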
Giardia killer: kills Giardia lamblia | Giardia lamblia trophozoite viability | activity change, % at 7.66 µM, hits read low | 340,000 compounds, 0.15% hits | AID 540267; in the data active means activity change below about -80%; inconclusive means between about -30% and that limit;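 further: parasites exposed to compound for two days anaerobically before the ATP read; on the % scale 0 is the no-effect control and ±100 the full control effect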
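Compounds were tested on trophozoites seeded at 100 cells/well and held 48 hrs at 37 deg C anaerobically. An ATP-based luminescent kit measured the remaining live cells.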
mIDH1 inhibitor: inhibitors of human mutant IDH1 R132H. IDH1-R132H enzyme, NADPH consumption, diaphorase/resazurin fluorescence. 390,000 compounds, 0.093% hits. Potency, µM (titrated, usually from 76.6 µM), for the others: top-dose activity change, negative = inhibition, hits mostly inhibitors. O75874; further: potency means the concentration at half of the fitted maximal effect; on the % scale 0 is the no-effect control and ±100 the full control effect; nearly all actives have a fitted effect of over 65% in size
Target sequence (O75874 whole entry R132H, stated change not applied): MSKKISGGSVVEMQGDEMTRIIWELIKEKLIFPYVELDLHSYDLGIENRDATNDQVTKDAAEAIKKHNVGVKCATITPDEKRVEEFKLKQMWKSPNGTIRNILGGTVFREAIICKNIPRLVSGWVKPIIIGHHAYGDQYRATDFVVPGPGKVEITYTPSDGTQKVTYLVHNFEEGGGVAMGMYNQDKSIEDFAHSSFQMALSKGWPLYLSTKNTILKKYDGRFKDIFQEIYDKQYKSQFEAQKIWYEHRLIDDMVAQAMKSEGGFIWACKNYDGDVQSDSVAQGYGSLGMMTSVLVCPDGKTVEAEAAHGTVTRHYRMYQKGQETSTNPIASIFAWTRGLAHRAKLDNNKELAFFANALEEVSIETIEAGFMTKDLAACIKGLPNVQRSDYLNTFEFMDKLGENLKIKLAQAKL
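IDH1-R132H (0.5 ug/mL dispensed) in pH 7.5 Tris buffer was preincubated 30 min with compound, then given a substrate mix of 0.016 mM NADPH and 2 mM alpha-KG for 80 min at room temperature; remaining NADPH was read by diaphorase/resazurin fluorescence.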
Nrf2 inh: inhibitors of Nrf2 signaling; A549 ARE-Fluc reporter, luciferase luminescence, 18-24 h; Potency, µM (doses to about 46 µM), for the others: at the highest dose activity change, negative = inhibition, actives largely listed as inhibitors; 360,000 compounds, 2.1% hits; AID 504444; further: potency means the concentration at half of the fitted maximal effect; on the % scale 0 is the no-effect control and ±100 the full control effect; nearly all actives have a fitted effect of over 60% in size
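Quantitative HTS in A549 cells stably bearing an antioxidant response element-firefly luciferase construct. Inhibition of Nrf2-driven transcription was scored by luminescence after 18-24 h of compound exposure at 37 °C.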
A549 viability: kills or reduces viability of A549 cells in Nrf2 counter-screen | A549 ARE-Fluc cells, CellTiter-Fluor viability, 18-24 h | Potency, µM (titrated, usually from 46 µM), without a hit: at the highest dose activity change, negative = cytotoxicity, usual class: inhibitors | 390,000 compounds, 0.16% hits; further: potency means the concentration at half of the fitted maximal effect; on the % scale 0 is the no-effect control and ±100 the full control effect
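Cytotoxicity counterscreen: CellTiter-Fluor fluorescence was measured in A549 ARE_Fluc cells after 18-24 h of compound exposure in a concentration series. The subsequent BugLite luminescent read reports ARE-luciferase activity.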
Nrf2 ARE act: activates Nrf2 signaling. AID 624171. Potency, µM (top dose mostly 46.1 µM), for the others: top-dose activation, actives largely listed as activators. AREc32 ARE-luciferase reporter (MCF7-derived line), luminescence, 24 h. 410,000 compounds, 0.31% hits; further: potency means the concentration at half of the fitted maximal effect; % of control where 0% means no effect; nearly all actives have a fitted effect of over 65% in size
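Steps: seed AREc32_Fluc cells (1000/well, 5% FBS OPTI-MEM); incubate overnight at 37 deg C; add 23 nL compound; incubate 24 hr; add Steady-Glo; hold 30 min RT; read luminescence.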
* marks the source's active call; other numbers are inactive results; ? = inconclusive; nt = no result given; [ ] = remark or other dose. Only some compounds are listed: those with a hit (about 2.3% of all), similar ones and a draw of the others. Unless noted, the call rests on the fitted dose curve; in most records, active means well fitted curve in the direction sought with a large enough effect; inconclusive means small, poorly fitted or top-dose-only effect, or another doubt; inactive means no such curve, though single readings can be large; an effect the other way counts as inactive or inconclusive.

SMILES	Anesthetic bind	Giardia killer	mIDH1 inhibitor	Nrf2 inh	A549 viability	Nrf2 ARE act
CNc1cc2c(Nc3cccc(Br)c3)ncnc2cn1	5%	nt	nt	nt	nt	nt
c1csc(-c2nc3ccccn3c2Nc2ccc3c(c2)OCCO3)c1	-3%	nt	3%	23µM*	-22%	0%
CCc1cccc(CC)c1NC(=O)c1c(C)oc2ccc(O)c(CN3CCOCC3)c12	4%	nt	-17%	9%	1%	0%
O=[N+]([O-])c1ccc(CNc2cccc(F)c2)s1	?	-2	-1%	2%	-16%	?
COC(=O)C1=C(N)Oc2cc(C)n(CC3CCCO3)c(=O)c2C1c1ccc(Cl)c(Cl)c1 (configuration not stated)	-5%	-7	-3%	21µM*	-22%	0%
Cc1cccc(N2CCN(C(=O)CSCc3ccc(F)cc3)CC2)c1C	2%	nt	-12%	nt	-1%	0%
Cc1ccc(CNC(=O)c2cc3c(C)nc4ccccc4c3o2)cc1	4%	-7	2%	18µM*	-2%	0%
Cc1c(C#N)c(O)n(CCO)c(=O)c1N=Nc1ccc(S(N)(=O)=O)cc1	-20%	-9	4%	-18%	15µM*	0%
Cc1cc2c(cc1C)N(C(=O)CCl)CCN2C(=O)CCl	nt	5	-2%	?	-5%	11µM*
Cc1ccnc(N2CCC(C(=O)Nc3cccc(C(F)(F)F)c3)CC2)n1	-20%	-27	4%	13µM*	nt	0%
COc1cc(-c2ccc3ncnc(NCc4cccs4)c3c2)cc(OC)c1OC	nt	nt	nt	-17%	-8%	nt
CC(=O)c1cccc(NC(=O)c2cccc(S(=O)(=O)N(C)C)c2)c1	-8%	15	-3%	13%	-5%	3%
O=C(Nc1ccc(O)cc1)C1CCCN1S(=O)(=O)c1ccc(F)cc1 (configuration not stated)	0%	-1	8%	15µM*	-11%	0%
Cc1nc2ccccc2c2oc(C(=O)NCc3ccccn3)cc12	1%	-9	2%	?	-13%	2%
Cc1oc(-c2ccccc2Cl)nc1Cn1c(SCc2cccc(F)c2)nc2cccnc21	-19%	nt	-4%	?	-22%	-1%
CCN(CC)c1ccc(NC(=O)CCS(=O)(=O)c2cc3c(cc2Cl)NC(=O)CO3)c(C)c1	-6%	nt	-10%	16µM*	?	-2%
CCOc1ccccc1-c1cncc(NC)n1	nt	nt	nt	nt	nt	-1%
Cc1cccc(C)c1OCCCCn1c(C2CC(=O)N(c3ccc(F)cc3)C2)nc2ccccc21 (configuration not stated)	186%	nt	27%	21µM*	?	0%
COc1cccc(N2CCN(c3ncnc4c3cnn4-c3ccc(C)cc3C)CC2)c1	2%	23	9%	18µM*	?	-5%
O=C(CC1C[C@H](C(=O)N2CCCCC2)[C@@]2(CCc3ccccc3)c3[nH]c4ccccc4c3CCN2C1=O)NCc1cccc(C(F)(F)F)c1 (some centres not stated)	nt	18	-11%	?	-17%	-1%
COc1ccc(C2C=C3CNS(=O)(=O)C3CC2OC(=O)c2ccc(C(F)(F)F)cc2)cc1 (configuration not stated)	-20%	-9	nt	?	?	nt
CC(C)n1c(O)c(N=NC(=O)CNC(=O)Cc2ccc(Cl)cc2)c2ccccc21	-17%	-28	4%	-20%	-6%	0%
COc1ccc(C2Nc3ccccc3C(=O)N2Cc2ccccc2)cc1COc1ccc(F)cc1 (configuration not stated)	nt	nt	nt	-12%	8%	nt
Brc1ccc2[nH]c3c(N4CCc5ccccc5C4)ncnc3c2c1	-5%	-19	10%	9.2µM*	-13%	3%
